The values below come from PubChem BioAssay (EPA / NIEHS).

Experiment [1] can be described thus: BSK_SAg_PBMCCytotoxicity: PBMC Cytotoxicity Assessment in the BioMAP Diversity Plus: SAg Assay (AID 2283093).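 Also: PBMC viability measured as Alamar Blue reduction fluorescence at 546/580 nm; fitted both ways against DMSO so a hit may be loss or gain of signal.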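 As to AC50: PBMC superantigen activated with SEB plus TSST-1 one hour after compound addition.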 As to conditions: primary human HUVEC with PBMC. The essentials: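 Compound added to 75,000 PBMC/well for 1 h; SEB and TSST-1 then added at 20 ng/mL final each; 90 h incubation; Alamar Blue 6 h; read 546/580 nm ex/em. Activity fitted bidirectionally relative to DMSO baseline.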

Read-out in experiment [2]: Interleukin-8 (IL8), CXCL8 (gene 3576)
The experiment in a line: BSK_SAg_IL8: BioMAP Diversity Plus: SAg Assay for Interleukin-8 (IL8) Biomarker Activity (AID 2283094). The note with it: primary human HUVEC with PBMC; actives raise or lower the signal. An outline of the steps:
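In this co-culture of human umbilical vein endothelium with peripheral blood mononuclear cells, IL-8 is assayed by ELISA at 24 h. DMSO serves as baseline for bidirectional curve fitting.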

A short description of experiment [3]: BSK_SAg_Proliferation: Cell Proliferation Assessment in the BioMAP Diversity Plus: SAg Assay (AID 2283095).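 Also: relative cell number as total protein by SRB absorbance in sub-confluent culture.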 As to conditions: primary human HUVEC with PBMC. The essentials:
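Readout is SRB-stained protein (560 nm) in a primary human HUVEC and PBMC co-culture; sub-confluent cultures are read at 96 h. Activity is fitted bidirectionally using DMSO as baseline.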

The nature of experiment [4]: BSK_SAg_SRB: Viability Assessment in the BioMAP Diversity Plus: SAg Assay (AID 2283096).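 Also: cells read one day after compound addition; hits may be either gain or loss of signal compared with DMSO.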 As to conditions: primary human HUVEC with PBMC. The essentials: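 Total protein by sulforhodamine B staining, 24 h after dosing, in HUVEC–PBMC co-culture; DMSO-referenced bidirectional fitting.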

Activity calls are given as the source filed them. The calls were made as follows: active = hit-call score of the fitted dose curve at least 0.9, where 1 is the maximum; inactive = score below 0.9.

By AC50 is commonly meant the concentration at which the activity in the assay is half-maximal.

`O=S(=O)(c1ccc(Cl)cc1)c1cc(Cl)c(Cl)cc1Cl`: the outcome in experiment [1], in experiment [2] and in experiment [4] was inactive. For the same compound, in experiment [3], the concentration at half-maximal activity (AC50) is 10.8 µM (active).

Regarding `Cc1ccccc1OP(=O)(Oc1ccccc1)Oc1ccccc1`, the outcome in experiment [1] and in experiment [3] was inactive. Moreover, the AC50 was 9.82 µM (active) in experiment [2] and 31.6 µM (active) in experiment [4].

Consider `OC(Cc1ccccc1Cl)(Cn1cncn1)C1(Cl)CC1` (stereo not drawn), for which the outcome in experiment [1], in experiment [2], in experiment [3] and in experiment [4] was inactive.

For `Nc1c(Oc2ccccc2)cc(O)c2c1C(=O)c1ccccc1C2=O`, the result in experiment [1] and in experiment [3] was inactive. In addition, the AC50 was 1.56 µM (active) in experiment [2] and 2.22 µM (active) in experiment [4].

With `CC(C)(COCC1CO1)COCC1CO1` (stereo not drawn), the result in experiment [1], in experiment [2] and in experiment [4] was inactive. Further, in experiment [3], the AC50 was 36.7 µM (active).

As for `Cc1ccc(OP(=O)(Oc2ccc(C)cc2C)Oc2ccc(C)cc2C)c(C)c1`, the half-maximal activity concentration (AC50) in experiment [1] is 20 µM (active); in experiment [2], 4.7 µM (active); in experiment [3], 12.9 µM (active); in experiment [4], 20 µM (active).

For the compound `Oc1c(Br)cc(Br)cc1Br`, the result in experiment [1] and in experiment [2] was inactive. The values for the half-maximal activity concentration (AC50) in experiment [3] and in experiment [4] were 20 µM (active) and 31.7 µM (active), respectively.

On to `O=C1C=CC(=O)c2ccccc21`, for which the AC50 in experiment [1] was 0.102 µM (active); in experiment [2] it was 0.709 µM (active); in experiment [3] it was 0.125 µM (active); in experiment [4] it was 5.33 µM (active).

`O=[N+]([O-])c1cccc2ccccc12`: the result in experiment [1], in experiment [2], in experiment [3] and in experiment [4] was inactive.

As for `Cc1cccc(OP(=O)(Oc2cccc(C)c2)Oc2cccc(C)c2)c1`, the result in experiment [1], in experiment [2], in experiment [3] and in experiment [4] was inactive.

In the case of `O=C(Cc1ccccc1)OCCc1ccccc1`, the outcome in experiment [1], in experiment [2], in experiment [3] and in experiment [4] was inactive.

On to `CCCCN(CCCC)C(=S)[S-].CCCCN(CCCC)C(=S)[S-].[Ni+2]`, for which the result in experiment [1], in experiment [2], in experiment [3] and in experiment [4] was inactive.
